# Screens: PubChem BioAssay, National Center for Advancing Translational Sciences (NCATS)
# Chronic BCR inh – qHTS Assay to Find Inhibitors of Chronic Active B-Cell Receptor Signaling; ABC-DLBCL IkBa-CBG/CBR reporter, luminescence ratio, 4 h; Potency, µM (titrated, usually from 46.1 µM), inactives show top-dose activity change, negative = inhibition, hits mostly inhibitors; hit rate 0.05% among 340,000; AID 493014, 2011; active = well fitted inhibition curve with a large enough effect in the signal ratio, with a control signal flat, not every such curve was filed as active; inconclusive = small, poorly fitted or top-dose-only effect, or effect the other way, or a change in a side signal; the % refers to the signal ratio;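 note: potency is the fitted concentration of half-maximal effect; plate controls were basal doxycycline-induced cells for no effect and cells given 10 µM MG132 for full effect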
#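 Concentration-response series (up to 46 uM) were applied to TMD8 dual-reporter cells for 4 h at 37C with doxycycline. Green/red ratio, after filter-overlap correction, defined %Activity; red signal alone was normalised to basal cells and zero luminescence.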
# SW480 rerep – A quantitative high throughput screen for small molecules that induce DNA re-replication in SW480 colon adenocarcinoma cells | SW480 DNA re-replication, Hoechst DNA content imaging, 48 h | Potency, µM (doses to about 46.1 µM), for the others: at the top dose re-replication activation, most hits filed as activators | hit rate 1.8% among 340,000 | AID 624297, 2012; note: potency is the fitted concentration of half-maximal effect; % of control where 0% means no effect; nearly all actives have a fitted effect of over 55% in size
#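 Hoechst fluorescence of nuclei (405 nm excitation, 500-530 nm emission) measured by plate-scanning imager after 48 hr compound exposure at 37 C; re-replication scored as increased number of nuclei with elevated intensity.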
# MCF10A rerep – A quantitative high throughput screen for small molecules that induce DNA re-replication in MCF 10a normal breast cells | MCF 10A DNA re-replication, Hoechst nuclear intensity, 48 h | Potency, µM (top dose mostly 46.1 µM), for the others: at the highest dose activity, positive = re-replication, usual class: activators | hit rate 2.9% among 350,000 | AID 624296, 2012; note: potency is the fitted concentration of half-maximal effect; % of control where 0% means no effect; nearly all actives have a fitted effect of over 50% in size
# Giardia kill – Small Molecules that selectively kill Giardia lamblia: qHTS. AID 540267, 2011. hit rate 0.15% among 340,000. Giardia lamblia trophozoite viability. activity change, % at 7.66 µM, hits read low; in the data active = activity change below about -80%; inconclusive = between about -30% and that limit;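 note: parasites exposed to compound for two days anaerobically before the ATP read; % is set by controls: 0 for no effect and ±100 for the full control effect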
#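 ATP-content bioluminescence gauges trophozoite survival. Cells (100/well) receive compound and incubate anaerobically for 48 hrs at 37 deg C; detection reagent follows for 15-30 min at room temperature.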
# Gal4-VP16 FLuc – VP16 counterscreen qHTS for inhibitors of ROR gamma transcriptional activity; Potency, µM (top dose mostly 53.6 µM), inactives show at the highest dose activity, negative = inhibition, usual class: inhibitors; hit rate 3.5% among 310,000; AID 2546, 2010; Drosophila S2 Gal4-VP16 UAS-luciferase, luminescence, 20 h;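 note: Gal4-VP16 expression switched on by copper sulfate through the metallothionein promoter; potency is the fitted concentration of half-maximal effect; % is set by controls: 0 for no effect and ±100 for the full control effect; nearly all actives have a fitted effect of over 50% in size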
# RORg inh – qHTS for inhibitors of ROR gamma transcriptional activity; Nuclear receptor ROR-gamma (Mus musculus), P51450; Drosophila S2 Gal4-RORgamma UAS-luciferase reporter, 20 h; Potency, µM (highest dose often 53.6 µM), without a hit: at the top dose activity change, negative = inhibition, most hits filed as inhibitors; hit rate 5.4% among 310,000; AID 2551, 2010; note: potency is the fitted concentration of half-maximal effect; % is set by controls: 0 for no effect and ±100 for the full control effect; nearly all actives have a fitted effect of over 60% in size
# Target sequence (P51450 whole entry, looked up, the tested form may be a part): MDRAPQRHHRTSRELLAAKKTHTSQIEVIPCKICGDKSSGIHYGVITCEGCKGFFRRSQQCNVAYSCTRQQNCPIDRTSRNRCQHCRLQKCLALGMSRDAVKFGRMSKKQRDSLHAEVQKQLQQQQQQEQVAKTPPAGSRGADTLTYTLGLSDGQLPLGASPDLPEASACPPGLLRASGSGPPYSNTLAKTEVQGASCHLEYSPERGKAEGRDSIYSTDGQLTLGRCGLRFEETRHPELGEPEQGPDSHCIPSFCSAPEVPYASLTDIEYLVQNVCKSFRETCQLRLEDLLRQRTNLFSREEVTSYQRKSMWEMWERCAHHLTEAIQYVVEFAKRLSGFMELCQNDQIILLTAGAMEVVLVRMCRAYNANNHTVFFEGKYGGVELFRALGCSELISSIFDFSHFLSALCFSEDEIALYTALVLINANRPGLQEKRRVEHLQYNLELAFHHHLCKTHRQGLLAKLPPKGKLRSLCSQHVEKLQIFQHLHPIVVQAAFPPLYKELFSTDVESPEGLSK
#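 Stably transfected Drosophila Schneider cells are the test system, with ROR gamma fused to Gal4 and luciferase under UAS control; luminescence is read after 20 hr of 700 uM copper sulfate induction at ambient temperature.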
# Numbers without * were called inactive; i = inactive; ? = inconclusive; . = not tested or not shown; ! = not confirmed by another sample; [ ] = remark or other dose. This is a sample that favours compounds with a hit; in the whole collection about 8.3% have one here. Unless noted, calls come from the whole dose curve; as a rule, active = well fitted curve in the direction sought with a large enough effect; inconclusive = small, poorly fitted or top-dose-only effect, or another doubt; inactive = no such curve, though single readings can be large; an effect the other way counts as inactive or inconclusive.
SMILES,Chronic BCR inh,SW480 rerep,MCF10A rerep,Giardia kill,Gal4-VP16 FLuc,RORg inh
O=C(COC(=O)c1c2c(nc3ccccc13)CCCC2)Nc1ccc2c(c1)OCO2,?,1%,29%,6,-10%,21%
O=C(Nc1nc2ccccc2[nH]1)c1ccc([N+](=O)[O-])cc1,?,6%,12%,?,?,3.2µM*
Cc1ccc(C(=O)OCC(=O)Nc2cc(C(C)(C)C)nn2-c2ccccc2)c(O)c1,?,-58%,-3%,-4,.,.
Cc1noc(C)c1C(=O)N1CCC[C@@]2(CCN(C(=O)Nc3cccc(F)c3)C2)C1,.,.,.,.,6%,0%
Cc1csc2ncnc(NC3CCN(Cc4ccccc4)CC3)c12,-8%,-5%,11%,9,2.8µM*,2.5µM*
O=C(CCCl)N(Cc1nc2ccccc2c(=O)[nH]1)Cc1cccs1,2%,-3%,-3%,16,-7%,11µM*
COc1ccccc1[C@@H]1C(c2cccc(C)c2)=NN(c2ccccc2)[C@H]1C(=O)N1CCOC1=O,4%,15µM*,?,3,-8%,11%
CC(C)(C)C(=O)Nc1nnc(-c2ccncc2)o1,9%,-4%,-3%,4,18µM*,11µM*
C=CCNC(=S)NNC(=O)c1cc(O)ccc1O,5%,23%,12%,20,-3%,5%
CC(=O)NC(c1ccc(C)cc1)c1cc([N+](=O)[O-])c2cccnc2c1O (centres undefined),-12%,-8%,25%,7,4µM*,2.8µM*
COc1ccc(C(=O)c2ccc(OC)c(OC)c2)cc1OC,1%,6%,12%,-3,-16%,4%
CCCn1nc([N+](=O)[O-])c(C(C#N)c2nc3ccccc3o2)c(Cl)c1=O (centres undefined),?,-2%,?,-12,?,-26%
C=CCn1c(COc2ccc(Cl)cc2)nnc1SCC(=O)Nc1ccc(S(N)(=O)=O)cc1,-5%,-2%,7%,-5,-19%,40%
Cc1ccccc1N=Nc1c(C)[nH]n(C(N)=S)c1=O,?,2%,28%,-2,1µM*,0.4µM*
CCn1c(NC(=O)c2ccc(COc3ccc(C)cc3[N+](=O)[O-])o2)nc2ccccc21,4%,-4%,?,-11,5µM*,2.2µM*
CCOC(=O)CSc1nc2ccc(NC(=O)CSc3nnnn3Cc3ccccc3)cc2s1,-2%,3%,-1%,-5,-9%,20%
COCCCNC(=S)NNC(=O)c1cc(C2CC2)nc2ccccc12,0%,?,-7%,20,?,2.8µM*
O=C(Nc1nccs1)c1cn2ccccc2n1,?,?,-1%,-12,7.1µM*,2µM*
Cc1ccc(S(=O)(=O)CC(=O)Nc2sc3c(c2C#N)CCCC3)cc1,-16%,.,.,.,.,.
Cc1nn(-c2cc(C)c3ccccc3n2)c2c1C1C(C2)C1(C)C (centres undefined),-11%,-1%,2%,-19,18µM*,0.71µM*
COc1ccc(CNC(=O)Cc2csc(Nc3nc(=S)[nH]c4ccccc34)n2)cc1,11%,-7%,3%,19,13µM*,1.8µM*
O=C1C=C(NCCc2cc(Br)c(O)c(Br)c2)C(=O)c2ncccc21,.,3.7µM*,?,-8,.,.
COc1cccc(/C=N/NC(=O)CN2CC(c3ccccc3)CC2=O)c1O (centres undefined),-10%,7.3µM*,?,8,1.3µM*,0.56µM*
COc1ccc(-c2nc3ccccn3c2Cl)cc1,?,-5%,9%,-24,?,16µM*
COc1c(Cl)cnn(-c2ccc(Cl)c(Cl)c2)c1=O,?,?,23µM*,6,0%,6%
SMILES,Chronic BCR inh,SW480 rerep,MCF10A rerep,Giardia kill,Gal4-VP16 FLuc,RORg inh
Cc1ccc2nc(C)c(C(=O)N/N=C/c3cccs3)cc2c1,-1%,11%,10%,2,0%,16%
CC(=O)Nc1ccc(/C=N/Nc2nc3ccccc3s2)cc1,?,-7%,3%,7,3%,-9%
c1cncc(CNc2nc(-c3ccoc3)nc3ccccc23)c1,.,.,.,.,6%,4%
O=c1c2nccnc2[nH]c(=S)n1Cc1ccccc1,1%,4%,?,8,-22%,?
CC1CCCCN1C(=S)NC(=O)c1ccco1 (centres undefined),0%,-5%,10%,7,.,.
Cc1cc(C)c2c(N)c(C(=O)Nc3cccc(C)c3C)sc2n1,?,12µM*,16µM*,4,-20%,17%
ClC(Cl)(Cl)c1nc2ccccc2n2nncc12,?,13µM*,?,2,-1%,?
NC(=O)c1ccc(NC(=O)CSc2nnc(-c3ccncc3)n2Cc2ccco2)cc1,-8%,-15%,1%,8,1%,2%
O=C(/C=C/c1ccccc1)NC(=S)Nc1ccc(CN2CCOCC2)cc1,-1%,?,?,-4,?,4µM*
CCc1ccc(NC(=O)/C(C#N)=C/c2cc3ccc(C)cc3nc2N2CCOCC2)cc1,5%,-3%,8.2µM*,0,-21%,11%
Cc1ccc(-n2cc(-c3ccccc3)c3c(=O)[nH]cnc32)cc1,?,-7%,23µM*,10,12%,4%
Cc1ccc(N2C(=O)C3C4C=CC(CNC(=S)Nc5cccc(Cl)c5)(O4)C3C2=O)cc1 (centres undefined),0%,?,20%,1,13µM*,?
CCOc1ccc(OCCCC(=O)N2CCN(S(=O)(=O)c3ccccc3C#N)CC2)cc1,-9%,0%,17%,-5,.,.
CS(=O)(=O)c1ccccc1C(=O)Nc1nc2ccccc2[nH]1,10%,26%,7%,8,0%,6%
CCN(CC)c1ccc(/C=N/Nc2nc(C)cc(C)n2)cc1,-10%,18µM*,?,6,13µM*,1µM*
CN(Cc1ccccc1)C(=O)c1cccc(NC(=O)Cc2ccc(NC(=O)C3CCN(C(=O)CCc4ccccc4)CC3)cc2)c1,.,4%,0%,-4,.,.
CC1CCN(C(=O)COC(=O)c2ccc(N3CCCC3=O)cc2)CC1,0%,-6%,4%,-2,.,.
O=C(CCCC(=O)c1ccc(F)cc1)c1ccc(F)cc1,?,-2%,-2%,0,-15%,-3%
